Hit rate of the full screen: of about 360,000 compounds, about 11,000 (3.1%) were called active. Roughly 2% stayed inconclusive and do not appear here. Cut-off read from the data, not from the text of the source: active = fluorescence intensity above about 16000; inconclusive = no clear call, values can overlap the other calls; inactive = below that. For the sample, actives were picked, then their nearest neighbours and some compounds at random.

A short description of this assay: counter-screen for toxin protease inhibitors: compound fluorescence, primary screen, artefact control for toxin protease inhibitor project, biochemical, multiplex microsphere, HTS (AID 624483). Conditions: compound autofluorescence counterscreen, microsphere flow cytometry; active compounds read high.
Take `COc1ccc(C(=O)C(C)OC(=O)c2cccc(S(=O)(=O)Nc3c(C)n(C)n(-c4ccccc4)c3=O)c2)cc1` (stereo unspecified): the fluorescence intensity was 3490 (inactive).

Take `O=C(c1ccco1)N1CCN(C(=S)Nc2cc(F)cc(F)c2)CC1`: the fluorescence intensity is 5420 (inactive).

On to `O=C(COc1ccccc1Cl)N1N=C(c2cccs2)CC1c1ccco1` (stereo unspecified), for which the fluorescence intensity was 3750 (inactive).

On to `COc1ccc(C(=O)N2CCCCC2c2cc(C(=O)Nc3ccc(F)c(Cl)c3)no2)cc1` (stereo unspecified), for which the fluorescence intensity was 3750 (inactive).

For the compound `Cc1ncc([N+](=O)[O-])n1CCOC(=O)c1ccc(Br)cc1`, the fluorescence intensity is 4830 (inactive).

With `CCn1c(SCC(=O)NC2CC2)nnc1-c1ccncc1`, the fluorescence intensity was 4270 (inactive).

Turning to `CCOC(=O)Cn1c(CN(Cc2ccccc2)Cc2ccccc2)nc2c1c(=O)[nH]c(=O)n2C`, the fluorescence intensity is 11200 (inactive).

Turning to `Cc1ccccc1CCN(CC(=O)NC1CCCCC1)C(=O)c1csnn1`, the fluorescence intensity is 4280 (inactive).

`Cc1ccc(NC(=O)COc2ccc(/C=N\NC(=O)c3cccnc3)cc2)cc1C`: the fluorescence intensity is 4500 (inactive).

As for `COc1ccc(CCN2C(=O)C(C)=C(C)C2=O)cc1OC`, the fluorescence intensity is 3920 (inactive).

`COCCn1c(C)cc(C2=NNC(=Nc3ccc(F)cc3)SC2)c1C`: the fluorescence intensity was 20800 (active).

`Cc1ccc(S(=O)(=O)N(CC(=O)NCCSC2CCCCC2)c2ccccc2F)cc1`: the fluorescence intensity is 7650 (inactive).

As for `O=C(NCc1ccccc1Cl)C1CCN(S(=O)(=O)c2cccc3nonc23)CC1`, the fluorescence intensity is 3550 (inactive).

On to `Cc1cc(NC(=O)CSCC(=O)NC(C)c2ccccc2)no1` (stereo unspecified), for which the fluorescence intensity was 5020 (inactive).

Take `COc1cccc(C(O)c2ncc(-c3ccc4ccccc4c3)[nH]2)c1` (stereo unspecified): the fluorescence intensity is 4120 (inactive).

Turning to `Cc1ccc(Cc2c(-c3ccc(Cl)cc3)nc3c4ccccc4ccn23)cc1`, the fluorescence intensity is 4990 (inactive).

With `O=C(CN(C(=O)c1nsc(Cl)c1Cl)c1cccc(F)c1)NC1CCCC1`, the fluorescence intensity is 4350 (inactive).

`CCCC/C=C/c1cccc2nncn12`: the fluorescence intensity was 3130 (inactive).

Take `CCOC(=O)C1CCN(C(=O)Nc2ccc(Cl)cc2)CC1`: the fluorescence intensity is 2770 (inactive).

As for `Cc1cc(C)n2c(NCc3ccccc3)c(CC(C)C)nc2n1`, the fluorescence intensity is 6800 (inactive).

Take `CN(Cc1nc2ccccc2c(=O)[nH]1)Cc1cc(=O)oc2ccc3ccccc3c12`: the fluorescence intensity was 10600 (inactive).

With `CCN(CC)c1ccc(C(=O)OCC(=O)c2ccco2)cc1`, the fluorescence intensity is 4360 (inactive).

With `O=C(Nc1ccc(Cl)cc1)C1Cc2c(-c3ccc4c(c3)OCO4)ccnc2O1` (stereo unspecified), the fluorescence intensity is 3410 (inactive).

On to `CCOC(=O)Nc1ccc2c(c1)N(C(=O)CCN1CCN(CCO)CC1)c1ccccc1CC2`, for which the fluorescence intensity was 5290 (inactive).

Regarding `CCCCNC(=O)CSc1nccn1Cc1ccccc1`, the fluorescence intensity is 8790 (inactive).

Regarding `COC1=CC(=O)OC(c2ccc(OC)cc2)C1` (stereo unspecified), the fluorescence intensity was 3440 (inactive).

On to `COc1ccc(C(C)(NC(C)=O)c2nc(-c3ccc(S(C)(=O)=O)cc3)cs2)cc1` (stereo unspecified), for which the fluorescence intensity was 2940 (inactive).

Consider `CCn1c(SCC(=O)Nc2cc(C)c(Cl)cc2OC)nnc1-c1ccco1`, for which the fluorescence intensity was 5870 (inactive).

Take `Nc1c(N(Cc2ccco2)C(=O)c2cccc(F)c2)c(=O)[nH]c(=O)n1Cc1ccccc1`: the fluorescence intensity is 6060 (inactive).

As to `Oc1c(Cl)cc(Cl)cc1/C=N/c1ncn[nH]1`, the fluorescence intensity is 4010 (inactive).

Take `COCCCNC(=O)CNC(=S)N(Cc1cc(OC)c(OC)c(OC)c1)C1CCCC1`: the fluorescence intensity is 2570 (inactive).

Regarding `CC(C)N(C(=O)CSc1nc(COc2ccccc2)nc2ccccc12)C(C)C`, the fluorescence intensity is 3830 (inactive).

Take `COc1cc2ccccc2cc1C(=O)Nc1ccccc1C`: the fluorescence intensity is 3900 (inactive).

Regarding `CCOC(=O)CN(C(=O)CN1CCOCC1)c1ccc(Br)cc1`, the fluorescence intensity is 16500 (active).

Turning to `FC(F)(F)COc1nc(N2CCCCC2)nc(N2CCNCC2)n1`, the fluorescence intensity is 2450 (inactive).

As for `CCc1nc2c(OCCOc3ccccc3)cccn2c1N(C=O)Cc1ccc(OC)cc1`, the fluorescence intensity was 3280 (inactive).

As to `COC(=O)Cc1cc(=O)oc2c(C)c(O)ccc12`, the fluorescence intensity is 19200 (active).

As for `Cc1cc(N2CCN(Cc3ccc4c(c3)OCO4)CC2)n2ncnc2n1`, the fluorescence intensity is 21200 (active).

For the compound `COc1ccc(OC)c(CN2C(=O)CCC2(C)c2nnnn2Cc2ccccc2)c1` (stereo unspecified), the fluorescence intensity is 5850 (inactive).

Take `O=C(NCc1ccc(F)cc1)c1cc(C2CCCCN2C(=O)c2ccccn2)on1` (stereo unspecified): the fluorescence intensity is 4420 (inactive).

Regarding `C=C(Br)Cn1c(CCCC)nc2ccccc21`, the fluorescence intensity was 3410 (inactive).

In the case of `Cc1ccc(N(Cc2ccc(C(=O)Nc3ccccc3C(=O)NCc3ccco3)cc2)S(C)(=O)=O)cc1C`, the fluorescence intensity is 25100 (active).

In the case of `CCCc1cc(=S)n2c([nH]c3ccccc32)c1C#N`, the fluorescence intensity was 3240 (inactive).

For the compound `O=C1CCCC(O)=C1N=Nc1ccc2ncsc2c1`, the fluorescence intensity was 2580 (inactive).

In the case of `O=C(NC1CCCCCC1)c1cccnc1Sc1ccc(Cl)cc1`, the fluorescence intensity was 2130 (inactive).

With `COc1ccc2c(CC(=O)NNC(=O)c3ccccc3F)coc2c1`, the fluorescence intensity was 2950 (inactive).

Regarding `CCOC(=O)c1cnn(Cc2ccccc2Cl)c1N`, the fluorescence intensity was 24600 (active).

In the case of `CCOC(=O)C1=C(CN2CCc3ccccc32)NC(=O)NC1c1cccc([N+](=O)[O-])c1` (stereo unspecified), the fluorescence intensity was 15000 (inactive).

For the compound `CCOC(=O)CSc1nc2c(c(=O)n(Cc3ccccc3Cl)c(=O)n2C)n1C`, the fluorescence intensity was 4690 (inactive).

For the compound `CCNC(=O)C1(C)CCCN(Cc2noc(-c3ccccc3OC)n2)C1` (stereo unspecified), the fluorescence intensity was 3700 (inactive).

For `O=C(NCCCN1CCCCC1)c1ccc2c(c1)NC(=O)C(N1CCOCC1)S2` (stereo unspecified), the fluorescence intensity was 20400 (active).

With `CC(=O)c1c(N2CCOCC2)nc(=S)n(Cc2ccccc2)c1C`, the fluorescence intensity was 2990 (inactive).

Turning to `CCOC(=O)C1=C(COC(=O)[C@H](C)NS(=O)(=O)c2ccccc2F)NC(=O)NC1C` (stereo partly specified), the fluorescence intensity is 3650 (inactive).

Regarding `CC(=O)Nc1cc(-c2ccccc2F)cn2c(-c3cccc(C(F)(F)F)c3)cnc12`, the fluorescence intensity is 3600 (inactive).

For the compound `CC(C)C1C(=O)N(Cc2cn(CCC3OCCO3)nn2)CCS(=O)(=O)N1Cc1ccc(-c2ccccc2C(F)(F)F)cc1` (stereo unspecified), the fluorescence intensity was 5850 (inactive).

With `COc1ccc(CCN2C(=O)c3[nH]nc(-c4ccccc4O)c3C2c2ccc(C)cc2)cc1OC` (stereo unspecified), the fluorescence intensity was 17800 (active).

`O=C(CSc1nnc(Cn2cnc3ccccc32)o1)c1ccccc1`: the fluorescence intensity is 4020 (inactive).

With `Cc1cc(=O)oc2c3c(cc(OCC(=O)NCC(O)c4ccccc4)c12)OC(C)(C)CC3` (stereo unspecified), the fluorescence intensity is 5100 (inactive).

Take `O=C(COC(=O)c1ccccc1C(=O)c1ccccc1)c1ccco1`: the fluorescence intensity was 23700 (active).

Regarding `Cc1ccc(S(=O)(=O)c2ccc(Cl)cc2)cc1S(=O)(=O)NC(C(=O)O)C(C)C` (stereo unspecified), the fluorescence intensity was 1970 (inactive).

In the case of `CC1(C)CC(=O)C=C(NCCCNC2CCCCC2)C1`, the fluorescence intensity was 16400 (active).

Take `CCOC(=O)C1(CCc2ccccc2)CCN(Cc2ccco2)CC1`: the fluorescence intensity was 2080 (inactive).

With `COc1ccc(CC(=O)NCc2nnc(SCC(=O)Nc3nccs3)n2C)cc1`, the fluorescence intensity was 4710 (inactive).

For `CCS(=O)(=O)c1ccc2oc(SCC(=O)N3c4ccccc4CC3C)nc2c1` (stereo unspecified), the fluorescence intensity is 8960 (inactive).

Consider `Cc1nc(-c2ccccc2)cn2c1nc1ccccc12`, for which the fluorescence intensity is 2360 (inactive).

For `Cc1ccc(NC(=O)C(=O)NCc2ccco2)c(C)c1`, the fluorescence intensity is 4600 (inactive).

As for `CC(C)(CCl)C(=O)Nc1ccc(Sc2ccc(F)cc2)cc1`, the fluorescence intensity was 20700 (active).

`NC(=O)COC(=O)c1cc(S(=O)(=O)N2CCN(c3ccccc3)CC2)ccc1Cl`: the fluorescence intensity was 2210 (inactive).

Turning to `CCCc1nc(-c2ccccc2O)n(-c2ccccc2)n1`, the fluorescence intensity was 3640 (inactive).

`COC(=O)C1=C(C(=O)c2ccc(C)cc2)C(c2ccccc2)n2nnnc2N1` (stereo unspecified): the fluorescence intensity is 2650 (inactive).

As to `CCOc1ccc(-n2c(O)c(/C=N/Nc3nc(C)cc(C)n3)c3ccccc3c2=O)cc1`, the fluorescence intensity is 4560 (inactive).

As to `CCC(C)NC(=O)CSC1=Nc2ccccc2C2=NC(CCC(=O)NCc3ccco3)C(=O)N12` (stereo unspecified), the fluorescence intensity is 19500 (active).

For the compound `CC(C)(C)NC(=O)CN(Cc1cccs1)C(=O)CNS(=O)(=O)c1ccccc1`, the fluorescence intensity was 22000 (active).

With `CC(C)Cn1cnc2c1c(=O)n(CC(O)c1ccccc1)c(=O)n2CC(C)C` (stereo unspecified), the fluorescence intensity is 16100 (active).

`CCc1nc2c(OCCOc3ccccc3)cccn2c1N(C)C(=O)c1cccs1`: the fluorescence intensity is 3880 (inactive).

Take `O=C(Nc1cccc(OCC(=O)N2CCOCC2)c1)C1CCCCC1`: the fluorescence intensity was 23600 (active).

Turning to `CC1CC(C)CN(CCCNC(=O)c2csc3c2CCCCC3)C1` (stereo unspecified), the fluorescence intensity was 5260 (inactive).

Consider `COCCNc1ncnc2c1ncn2[C@H]1CN(CCN2CCOCC2)C[C@@H](CO)O1`, for which the fluorescence intensity is 3590 (inactive).

Consider `Cc1cccc(C)c1Cn1c(C)c(C(=O)NCc2cccc(Cl)c2)sc1=O`, for which the fluorescence intensity was 4280 (inactive).

As to `CC(C)(C)CC(=O)Nc1nc(C(N)Cc2ccc(C(F)(F)F)cc2)cs1` (stereo unspecified), the fluorescence intensity was 2950 (inactive).

Regarding `O=C(NCc1ccc(F)cc1)C(c1ccccc1)N(C(=O)c1csnn1)C1CC1` (stereo unspecified), the fluorescence intensity was 2770 (inactive).

Regarding `C=CCN(CC=C)C(=O)CN1C(=O)c2ccccc2C1=O`, the fluorescence intensity was 16300 (active).

Regarding `COCCOC(=O)C1=C(C)NC(=O)NC1c1cc2c(cc1Br)OCO2` (stereo unspecified), the fluorescence intensity was 3890 (inactive).

Take `N/C(=N\OC(=O)CC1CCCCC1)c1ccccc1`: the fluorescence intensity was 2550 (inactive).

Regarding `Cc1sc2ccccc2c1CNC[C@H]1O[C@@H](n2ccc(=O)[nH]c2=O)[C@H](O)[C@@H]1O`, the fluorescence intensity was 6010 (inactive).

Turning to `Cc1nc2ccc(NC(=O)C(F)(F)F)cc2o1`, the fluorescence intensity was 21700 (active).

In the case of `COc1c(C)cc(C(O)c2ncc(-c3cccc(C(F)(F)F)c3)[nH]2)cc1C` (stereo unspecified), the fluorescence intensity was 2880 (inactive).

For `O=C(NCc1ccco1)c1cc2sccc2n1Cc1ccc(F)cc1`, the fluorescence intensity was 20800 (active).

Consider `CCOc1ccc(C(=O)Nc2nccs2)cc1[N+](=O)[O-]`, for which the fluorescence intensity is 2430 (inactive).

With `CC(=O)Nc1ccc(C(=O)CSc2nnc(Cc3ccccc3)o2)cc1`, the fluorescence intensity was 16300 (active).

For `CCCNC(=O)C1(C)CCN(C(=O)c2cc(F)ccc2C)C1` (stereo unspecified), the fluorescence intensity was 3600 (inactive).

The values are drawn from PubChem BioAssay AID624483 (NMMLSC, 2012).
